Five compounds from PubChem BioAssay can be followed below.

Experiment [1] in a line: small molecules captured by biotinylated probe aFSTL3 – biochemical, small-molecule microarray, fluorescence 635/667, stem cell growth factor project, primary screen (AID 1064).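 Also: measures binding of the biotinylated anti-FSTL3 antibody to printed compounds.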 Particulars: higher = more signal.
The nature of experiment [2]: binders from COS7 lysate, DM2A8 probe, primary screen, torsin A project, cell lysate, small-molecule microarray, fluorescence 635/667 (AID 1065). Particulars: higher = more signal, COS7 lysate expressing mutant human TOR1A.
The nature of experiment [3]: small molecules captured by biotinylated probe aFGF2 – biochemical, small-molecule microarray, fluorescence 635/667, stem cell growth factor project, primary screen (AID 1067).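 Also: measures binding of biotinylated aFGF2 protein to printed compounds on slides; z-score merges feature fluorescence and signal-to-noise across triplicate slides.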 The following applies: higher = more signal.
Experiment [4] in a line: small molecules captured by biotinylated probe aFGF10 – biochemical, small-molecule microarray, fluorescence 635/667, stem cell growth factor project, primary screen (AID 1071).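 Also: score merges 667 nm spot intensity and signal to noise from triplicate slides.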 Particulars: higher = more signal.
In experiment [5] the target is Neurogenic locus notch homolog protein 2 (Homo sapiens) (UniProt Q04721). As to the kind of experiment: small molecules binding Notch2 protein – biochemical, small-molecule microarray, 635 nm fluorescence, stem cell growth factors, primary screen (AID 1073). The following applies: higher = more signal.
The target in experiment [6] is Pro-neuregulin-1, membrane-bound isoform (Homo sapiens) (UniProt Q02297). Briefly: small molecules binding neuregulin-1 protein – biochemical, small-molecule microarray, fluorescence 635/667, psychiatric disease protein project, primary screen (AID 1075).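 Also: score combines 667 nm spot fluorescence with signal to noise.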 The following applies: NRG1 binding, 635 nm fluorescence, higher = more signal.
Experiment [7] concerns Neuregulin-1 EGF-like domain. Briefly: small molecules binding NRG1 EGF domain – biochemical, small-molecule microarray, 635 nm fluorescence, primary screen (AID 1081).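 Also: binding of the protein to compounds printed on small-molecule microarray slides.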 The following applies: higher = more signal.
Experiment [8] is described as follows: FRG1 expression reporter modulators in myotubes – cell-based, C2C12 myotubes, firefly/Renilla luciferase, luminescence, FRG1 inhibition for FSHD, primary screen (AID 1084). Particulars: FRG1 promoter luciferase, higher = more signal, called active from +8 up or from −8 down.
Experiment [9] is described as follows: small molecules captured by biotinylated probe aFST – biochemical, small-molecule microarray, fluorescence 635/667, stem cell growth factor project, primary screen (AID 1086).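 Also: score merges 667 nm fluorescence with signal-to-noise of each printed compound spot.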 The following applies: higher = more signal.
The nature of experiment [10]: binders of probe aHhip on microarray, primary screen, stem cell growth factor project, biochemical, small-molecule microarray, fluorescence 635/667 (AID 1087).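 Also: score merges spot fluorescence at 667nm with spot signal to noise ratio.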 Particulars: higher = more signal.
Experiment [11] concerns PRMT1 (protein arginine N-methyltransferase 1). As to the kind of experiment: small molecules binding arginine methyltransferase PRMT1 – biochemical, small-molecule microarray, 635 nm fluorescence, primary screen (AID 1088).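 Also: binding of Prmt1 protein to compounds spotted on small-molecule microarray slides.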 Particulars: higher = more signal.
Experiment [12] in a line: growth effects on S. cerevisiae YJM789 – YJM789 clinical isolate, OD600, 24 h, basal, primary screen (AID 1089).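 Also: growth of clinical yeast isolate S. cerevisiae YJM 789 seeded 1000 cells per well; test concentration not given here.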 The following applies: higher = more signal, called active from +8 up or from −8 down.
The nature of experiment [13]: S. pombe growth modifiers, basal conditions – strain 972, OD600, 24 h, no modulator, primary screen (AID 1090).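 Also: basal condition with compound alone and no growth modifier present; test concentration not given here.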 Particulars: S. pombe 972 growth, higher = more signal, called active from +8 up or from −8 down.
A short description of experiment [14]: budding yeast growth modifiers under rapamycin – strain BY4716, OD600, 96 h, primary screen (AID 1091). Also: test concentration not given here. Particulars: S. cerevisiae BY4716 + rapamycin, higher = more signal, called active from +8 up or from −8 down.
The target in experiment [15] is Torsin-1A-interacting protein 2 (Homo sapiens) (UniProt Q8NFQ8). As to the kind of experiment: small molecules binding lysate-expressed LULL1 – cell lysate, human LULL1 lysate, 635/667 nm fluorescence, primary screen (AID 1092).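 Also: probe is lysate of COS7 cells overexpressing human LULL1; score merges per-feature 667 nm fluorescence with signal-to-noise.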 The following applies: small-molecule microarray, hLULL1 lysate binding, 635 nm fluorescence; higher = more signal.
Experiment [16] can be described thus: optical density change of DRC41 E. coli – strain DRC41, OD650, 24 h, E. coli filamentation project, primary screen (AID 1093).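 Also: MC1000 strain lacking acrAB efflux and sulA so SOS filamentation is blocked; test concentration not given here.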 Particulars: E. coli DRC41 growth, higher = more signal, called active from +8 up or from −8 down.
Experiment [17] can be described thus: probe aLefty2 binding to arrayed compounds – biochemical, biotinylated probe, 635/667 nm fluorescence, primary screen (AID 1094).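 Also: score merges spot fluorescence near 667 nm with spot signal-to-noise ratio.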 The following applies: small-molecule microarray, higher = more signal.
Experiment [18] concerns Noggin (protein binding on small-molecule microarray). Briefly: small molecules binding Noggin protein – biochemical, 635/667 nm fluorescence, primary screen (AID 1095).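 Also: score merges 667 nm feature fluorescence with signal to noise over triplicate slides.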 The following applies: 635 nm fluorescence, higher = more signal.
For experiment [19], the target named is Neurogenic locus notch homolog protein 3 (Homo sapiens) (UniProt Q9UM47). Briefly: small molecules binding NOTCH3 protein – biochemical, 635/667 nm fluorescence, primary screen (AID 1096). The following applies: small-molecule microarray, 635 nm fluorescence, higher = more signal.
The nature of experiment [20]: probe aEGFR binding to arrayed compounds – biochemical, biotinylated probe, 635/667 nm fluorescence, primary screen (AID 1097).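 Also: probe is a biotinylated anti-EGFR antibody binding compounds printed on slides; score combines fluorescence near 667 nm and signal to noise of each spot.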 Particulars: small-molecule microarray, higher = more signal.

Each structure is given as a SMILES string. Activity calls are given as the source filed them.

Neurogenic locus notch homolog protein 2 (Homo sapiens), sequence (Q04721 whole entry, looked up, canonical isoform): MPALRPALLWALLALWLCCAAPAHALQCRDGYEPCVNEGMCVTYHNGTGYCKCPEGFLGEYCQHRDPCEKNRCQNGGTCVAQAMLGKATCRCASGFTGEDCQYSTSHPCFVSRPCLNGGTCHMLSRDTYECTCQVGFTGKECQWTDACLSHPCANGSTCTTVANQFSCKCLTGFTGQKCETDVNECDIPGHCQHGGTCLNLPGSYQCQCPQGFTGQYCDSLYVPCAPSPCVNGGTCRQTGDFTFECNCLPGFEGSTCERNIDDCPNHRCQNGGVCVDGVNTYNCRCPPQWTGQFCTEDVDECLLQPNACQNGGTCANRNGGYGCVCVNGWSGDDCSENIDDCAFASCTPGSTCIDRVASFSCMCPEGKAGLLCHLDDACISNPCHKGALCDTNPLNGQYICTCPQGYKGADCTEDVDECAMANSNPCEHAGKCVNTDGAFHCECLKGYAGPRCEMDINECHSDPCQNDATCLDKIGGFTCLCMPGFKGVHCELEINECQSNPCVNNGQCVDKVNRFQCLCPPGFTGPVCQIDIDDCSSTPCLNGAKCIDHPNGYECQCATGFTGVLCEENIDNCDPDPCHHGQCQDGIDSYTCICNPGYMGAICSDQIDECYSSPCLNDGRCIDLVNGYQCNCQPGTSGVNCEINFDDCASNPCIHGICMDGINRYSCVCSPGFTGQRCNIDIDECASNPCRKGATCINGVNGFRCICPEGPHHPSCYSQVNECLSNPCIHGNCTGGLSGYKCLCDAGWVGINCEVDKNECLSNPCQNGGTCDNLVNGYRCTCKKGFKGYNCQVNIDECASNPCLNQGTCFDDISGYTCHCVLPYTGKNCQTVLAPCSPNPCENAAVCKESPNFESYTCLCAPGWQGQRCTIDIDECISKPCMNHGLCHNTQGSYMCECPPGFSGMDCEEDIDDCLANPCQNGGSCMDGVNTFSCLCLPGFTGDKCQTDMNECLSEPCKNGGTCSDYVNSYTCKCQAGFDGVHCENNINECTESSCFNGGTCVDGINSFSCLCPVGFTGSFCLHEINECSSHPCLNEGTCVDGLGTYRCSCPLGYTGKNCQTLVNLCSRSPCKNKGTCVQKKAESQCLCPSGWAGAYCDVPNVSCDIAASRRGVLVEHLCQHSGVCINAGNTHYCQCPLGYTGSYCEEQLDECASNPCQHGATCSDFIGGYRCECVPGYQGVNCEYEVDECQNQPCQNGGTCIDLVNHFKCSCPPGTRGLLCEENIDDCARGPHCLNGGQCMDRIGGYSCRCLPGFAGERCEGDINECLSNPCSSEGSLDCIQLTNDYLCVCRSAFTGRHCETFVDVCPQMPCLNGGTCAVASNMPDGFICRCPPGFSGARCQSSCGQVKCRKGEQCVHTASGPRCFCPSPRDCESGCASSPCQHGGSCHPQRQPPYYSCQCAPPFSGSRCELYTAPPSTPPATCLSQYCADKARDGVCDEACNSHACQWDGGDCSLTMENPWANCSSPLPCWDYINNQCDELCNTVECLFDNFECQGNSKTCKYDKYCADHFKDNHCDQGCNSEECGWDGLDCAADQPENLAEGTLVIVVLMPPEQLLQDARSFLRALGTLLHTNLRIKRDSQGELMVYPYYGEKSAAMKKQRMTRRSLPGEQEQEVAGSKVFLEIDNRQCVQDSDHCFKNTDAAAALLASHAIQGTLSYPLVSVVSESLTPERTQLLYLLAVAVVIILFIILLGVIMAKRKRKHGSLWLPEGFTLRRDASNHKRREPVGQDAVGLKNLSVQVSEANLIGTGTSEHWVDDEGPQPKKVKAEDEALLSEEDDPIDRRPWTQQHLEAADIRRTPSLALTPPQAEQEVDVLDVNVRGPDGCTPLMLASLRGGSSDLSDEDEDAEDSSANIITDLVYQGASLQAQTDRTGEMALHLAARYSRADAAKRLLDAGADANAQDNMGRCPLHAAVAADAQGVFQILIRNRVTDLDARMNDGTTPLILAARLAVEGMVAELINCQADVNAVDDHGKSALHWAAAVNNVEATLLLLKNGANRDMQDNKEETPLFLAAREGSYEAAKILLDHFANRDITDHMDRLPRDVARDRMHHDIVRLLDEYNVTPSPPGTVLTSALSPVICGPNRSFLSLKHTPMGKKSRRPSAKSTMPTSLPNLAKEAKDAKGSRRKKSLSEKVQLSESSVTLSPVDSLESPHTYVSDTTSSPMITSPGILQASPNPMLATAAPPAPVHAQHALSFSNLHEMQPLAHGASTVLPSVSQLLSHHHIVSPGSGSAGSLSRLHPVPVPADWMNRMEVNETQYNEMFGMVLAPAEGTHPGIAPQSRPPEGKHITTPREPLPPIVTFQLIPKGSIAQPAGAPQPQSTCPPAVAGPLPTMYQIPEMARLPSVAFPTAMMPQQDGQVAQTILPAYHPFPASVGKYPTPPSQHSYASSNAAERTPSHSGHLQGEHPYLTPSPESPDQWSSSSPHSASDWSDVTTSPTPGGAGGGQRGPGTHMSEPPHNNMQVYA
Pro-neuregulin-1, membrane-bound isoform (Homo sapiens), sequence (Q02297 whole entry, looked up, the tested form may be a part, canonical isoform): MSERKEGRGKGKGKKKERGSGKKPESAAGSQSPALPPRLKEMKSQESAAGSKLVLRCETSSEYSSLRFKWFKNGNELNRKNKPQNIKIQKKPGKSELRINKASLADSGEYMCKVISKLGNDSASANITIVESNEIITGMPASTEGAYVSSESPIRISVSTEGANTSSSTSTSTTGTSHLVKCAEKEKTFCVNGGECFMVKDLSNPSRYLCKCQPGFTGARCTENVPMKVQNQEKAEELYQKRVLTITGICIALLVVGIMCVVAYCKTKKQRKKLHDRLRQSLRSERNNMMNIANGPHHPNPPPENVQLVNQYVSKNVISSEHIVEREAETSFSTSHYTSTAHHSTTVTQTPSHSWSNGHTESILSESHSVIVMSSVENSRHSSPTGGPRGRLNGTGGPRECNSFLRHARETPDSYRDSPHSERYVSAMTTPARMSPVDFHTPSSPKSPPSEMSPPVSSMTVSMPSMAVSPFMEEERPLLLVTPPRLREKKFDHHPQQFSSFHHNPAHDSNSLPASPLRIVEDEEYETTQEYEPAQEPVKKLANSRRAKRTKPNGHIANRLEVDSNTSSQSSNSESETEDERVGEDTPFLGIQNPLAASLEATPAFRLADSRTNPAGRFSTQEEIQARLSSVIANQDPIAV
Torsin-1A-interacting protein 2 (Homo sapiens), sequence (Q8NFQ8 whole entry, looked up): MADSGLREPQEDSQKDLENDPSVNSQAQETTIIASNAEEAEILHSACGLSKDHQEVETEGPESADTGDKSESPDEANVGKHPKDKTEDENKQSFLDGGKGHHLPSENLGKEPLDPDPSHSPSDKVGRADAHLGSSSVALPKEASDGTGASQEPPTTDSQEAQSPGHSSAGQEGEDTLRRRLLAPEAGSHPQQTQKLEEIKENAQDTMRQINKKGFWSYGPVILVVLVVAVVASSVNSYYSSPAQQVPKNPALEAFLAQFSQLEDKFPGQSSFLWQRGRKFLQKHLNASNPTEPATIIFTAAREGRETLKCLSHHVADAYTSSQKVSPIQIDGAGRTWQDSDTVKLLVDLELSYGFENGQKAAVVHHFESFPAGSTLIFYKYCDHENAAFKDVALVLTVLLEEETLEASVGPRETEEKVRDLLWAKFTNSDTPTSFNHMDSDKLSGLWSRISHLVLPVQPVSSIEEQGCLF

On to `O=C1C2C=CC(C(O)c3ccc(I)cc3)N(Nc3ccccc3)C2C(=O)N1c1ccccc1` (stereo not given), for which the composite z-score in [1] is 0.996; in experiment [2], 0.404; in [3], 0.106; in experiment [4], 0.368; in [5], 1.54; in [6] it was 2.13. The composite z-score in experiment [7] is 1.22; in experiment [9], 1.27; in experiment [10] it was -0.0988; in experiment [11] it was 1.34; in experiment [15] it was 3.31; in experiment [17] it was 0.265. For the same compound, the values for the composite z-score in [18], in experiment [19] and in experiment [20] were -0.369, 0.82 and 0.0352, respectively. In addition, the z-score in [8] was -1.92 (inactive); in experiment [12], -0.165 (inactive); in [13] it was 0.912 (inactive); in experiment [14], 0.879 (inactive); in experiment [16] it was -0.882 (inactive).

Take `C=C[C@@H](OC)[C@H](OC(=O)Nc1ccc(SC)cc1)c1ccc(OCCO)cc1`: the composite z-score was 0.0275 in experiment [1]; 0.363 in [2]; 0.0166 in experiment [3]; 0.485 in experiment [4]; 0.794 in experiment [5]; 1.43 in [6]. Besides, the composite z-score was 1.33 in experiment [7]; 0.574 in experiment [9]; 0.675 in [10]; 1.13 in [11]; 2.11 in experiment [15]; -0.057 in [17]. Further, the composite z-score in [18] is 0.822; in experiment [19], 0.82; in experiment [20], -0.039. The z-score in experiment [8] is 6.53 (inactive); in experiment [12] it was 0.456 (inactive); in experiment [13], -0.675 (inactive); in experiment [14] it was 0.0094 (inactive); in experiment [16], 0.0144 (inactive).

For `C=CCC(OC(C)=O)[C@@H]1[C@@H](N(Cc2ccc(-c3cccc(C(F)(F)F)c3)o2)C(=O)Cc2ccc(OC)cc2)c2cc(OCCCO)ccc2N1C(=O)Cc1ccc2ccccc2c1` (stereo not given in full), the composite z-score is -0.131 in experiment [1]; -0.919 in experiment [2]; -0.0715 in experiment [3]; -0.139 in experiment [4]; -0.696 in experiment [5]; 0.465 in experiment [6]. Moreover, the composite z-score in experiment [7] is 0.113; in experiment [9], 0.069; in experiment [10], 0.0505; in experiment [11], 0.466; in experiment [15] it was 0.958; in experiment [17], -0.0654. Also, the composite z-score is -0.621 in experiment [18], -0.246 in experiment [19] and -0.217 in [20]. Further, the z-score in experiment [8] was -0.734 (inactive); in experiment [12] it was 0.807 (inactive); in experiment [13], 0.243 (inactive); in [14] it was -0.386 (inactive); in [16], -0.406 (inactive).

As to `CC(CO)N1C(=O)[C@@H]2[C@H]3C(=O)OCC=C[C@H]3OC23C=CCN(c2ccc(Cl)cc2)C(=O)[C@@H]13` (stereo not given in full), the composite z-score in experiment [1] is 1.22; in experiment [2], -1.45; in experiment [3] it was -0.19; in [4], -1.14; in [5], -1.68; in [6], -0.87. Also, the composite z-score in experiment [7] was 0.688; in experiment [9], -0.672; in experiment [10], -0.169; in experiment [11], -0.421; in experiment [15], -0.391; in experiment [17], 0. Besides, the composite z-score was -2.26 in experiment [18], -1.05 in [19] and -0.297 in [20]. The z-score is 0.529 (inactive) in [8]; -0.686 (inactive) in experiment [12]; -0.244 (inactive) in experiment [13]; -0.404 (inactive) in [14]; 0.612 (inactive) in experiment [16].

With `COC(=O)c1c2oc(c1C(=O)OC)C(=O)N1CCC[C@H]1Cn1nncc1CN(Cc1ccccc1)C(=O)N[C@H](CO)CC2`, the composite z-score is 1.31 in [1]; 0.0712 in experiment [2]; -0.0597 in experiment [3]; 0.627 in experiment [4]; 0.201 in experiment [5]; 0.655 in experiment [6]. Also, the composite z-score in experiment [7] is 0.803; in [9], -0.152; in [10], -0.353; in experiment [11] it was 0.97; in experiment [15], 0.983; in experiment [17], -0.116. In addition, the results for the composite z-score in experiment [18], in [19] and in experiment [20] were 0.743, 0.2 and 0.471, respectively. For the same compound, the z-score was -0.606 (inactive) in experiment [8]; 0.955 (inactive) in [12]; -0.086 (inactive) in [13]; 0.613 (inactive) in experiment [14]; 1.24 (inactive) in [16].
